Source: PubChem BioAssay
HT1080-NT tox: qHTS for induction of synthetic lethality in tumor cells producing 2HG: qHTS for the HT-1080-NT fibrosarcoma cell line; Potency, µM (top dose mostly 46.1 µM), for the others: at the highest dose activity, negative = less viability, most hits filed as cytotoxic; hit rate 1.6% among 360,000; HT-1080-NT fibrosarcoma viability, CellTiter-Glo ATP luminescence, 48 h;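 further: NT is the 2HG producing partner of a matched IDH1 knockdown line; potency means the concentration at half of the fitted maximal effect; 0% = DMSO-treated cells and -100% = media-only wells without cells; nearly all actives have a fitted effect of over 55% in size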
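A 48-hour cytotoxicity screen used HT-1080-NT cells plated 2 hours before compound delivery. ATP-based CellTiter-Glo luminescence measured viability, normalized to DMSO and no-cell controls.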
IL-1B inflam inh: qHTS for Inhibitors of Inflammasome Signaling: IL-1-beta AlphaLISA Primary Screen; THP-1 LPS/ATP IL-1B secretion, AlphaLISA, 16 h; active compounds read low; activity change, % at 57.5 µM; hit rate 4.7% among 360,000; AID 743279, 2014; in the data active means activity change below about -50%; inconclusive means mostly about -30% to -49%
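THP-1 cells pretreated 1 hr with compounds (up to 57.5 uM final), then stimulated with LPS (250 ng/mL final) plus ATP (1.25 mM final); secreted IL-1B measured by AlphaLISA after 16 hr, decreased signal indicating inhibition.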
TDP1 cell CPT: qHTS for Inhibitors of human tyrosyl-DNA phosphodiesterase 1 (TDP1): qHTS in cells in presence of CPT; hit rate 12% among 420,000; chicken DT40 Tdp1-/-;hTDP1 cells + 20 nM CPT, ATP luminescence, 48 h; Potency, µM (top dose mostly 46.2 µM), without a hit: at the highest dose activity change, negative = growth inhibition, actives largely listed as inhibitors; further: potency means the concentration at half of the fitted maximal effect; nearly all actives have a fitted effect of over 55% in size
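Chicken DT40 Tdp1-/- cells stably complemented with human TDP1 were seeded at 400 cells/well in medium containing 20 nM camptothecin, exposed to pin-transferred compounds, and grown at 37 °C for at least 48 hr. Viability was read as ATP luminescence.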
ALOX12 inh: Primary qHTS assay for inhibitors of human arachidonate 12S-lipoxygenase (ALOX12): Round 2 | Polyunsaturated fatty acid lipoxygenase ALOX12 (Homo sapiens), P18054 | purified 12hLO, xylenol orange hydroperoxide absorbance | Potency, µM (series often up to 108 µM), inactives show at the top dose activity change, negative = inhibition, hits mostly inhibitors | hit rate 1.1% among 580,000; further: potency means the concentration at half of the fitted maximal effect
Target sequence (P18054 whole entry, looked up): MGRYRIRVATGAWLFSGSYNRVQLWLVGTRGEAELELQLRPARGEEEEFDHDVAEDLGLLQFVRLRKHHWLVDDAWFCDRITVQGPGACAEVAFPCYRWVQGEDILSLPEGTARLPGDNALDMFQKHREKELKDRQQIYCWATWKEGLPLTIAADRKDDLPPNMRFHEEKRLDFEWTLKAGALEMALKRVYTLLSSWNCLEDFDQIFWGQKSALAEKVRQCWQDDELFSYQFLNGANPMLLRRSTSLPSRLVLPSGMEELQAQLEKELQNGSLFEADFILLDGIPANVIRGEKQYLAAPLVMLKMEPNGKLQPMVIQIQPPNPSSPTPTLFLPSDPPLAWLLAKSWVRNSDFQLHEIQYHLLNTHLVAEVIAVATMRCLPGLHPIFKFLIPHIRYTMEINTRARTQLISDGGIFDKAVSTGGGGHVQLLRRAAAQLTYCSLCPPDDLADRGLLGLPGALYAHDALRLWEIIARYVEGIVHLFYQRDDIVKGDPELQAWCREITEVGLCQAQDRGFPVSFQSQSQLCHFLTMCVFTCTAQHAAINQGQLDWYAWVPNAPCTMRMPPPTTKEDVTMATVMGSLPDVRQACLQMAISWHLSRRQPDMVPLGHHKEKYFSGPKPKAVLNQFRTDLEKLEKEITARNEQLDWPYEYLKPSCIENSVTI
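Purified human 12hLO at 150 nM in 25 mM Hepes, 0.01% Triton X-100, pH 7.0, preincubated 15 min at room temperature with compound. Reaction started with 40 uM arachidonic acid, 30 min at room temperature. Hydroperoxide measured by Fe-xylenol orange, 573/405 nm absorbance ratio.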
DT40 TDP1 no CPT: qHTS for Inhibitors of human tyrosyl-DNA phosphodiesterase 1 (TDP1): qHTS in cells in absence of CPT; hit rate 15% among 420,000; Potency, µM (highest dose often 46.2 µM), without a hit: at the top dose activity change, negative = growth inhibition, actives largely listed as inhibitors; DT40 Tdp1-/- hTDP1 cells, no CPT, ATP luminescence, 48 h; further: potency means the concentration at half of the fitted maximal effect; nearly all actives have a fitted effect of over 55% in size
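Chicken DT40 Tdp1-/- cells stably complemented with human TDP1 were seeded at 400 cells/well with DMSO in place of 20 nM camptothecin. After compound pinning, cells grew at least 48 hr at 37 °C; viability read by CellTiter-Glo luminescence.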
HT1080 IDH1KD tx: qHTS for induction of synthetic lethality in tumor cells producing 2HG: qHTS for the HT-1080-IDH1KD cell line | AID 686971, 2013 | hit rate 2% among 360,000 | HT-1080 IDH1 knockdown viability, ATP luminescence, 48 h | Potency, µM (highest dose often 46.1 µM), for inactives: at the top dose activity, negative = toxicity, hits mostly cytotoxic;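 further: potency means the concentration at half of the fitted maximal effect; 0% = DMSO wells and -100% = cell-free medium wells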
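IDH1KD HT-1080 cells, 750/well, RPMI + 5% FBS; compound pinned after 2 h settling; 48 h, 37 °C; CellTiter-Glo luminescence; % activity normalised to DMSO and no-cell wells; curves fitted, classed by r2 and efficacy.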
Active calls of the source: *; ? = inconclusive; nt = no result shown; [ ] = another dose, or the depositor's remark. This is one part of a sample in which hits are shown more often than they occur. Unless noted, the call rests on the fitted dose curve; in most records, active means well fitted curve in the direction sought with a large enough effect; inconclusive means small, poorly fitted or top-dose-only effect, or another doubt; inactive means no such curve, though single readings can be large; an effect the other way counts as inactive or inconclusive. Unless noted, on the % scale 0 is the no-effect control and ±100 the full control effect.

SMILES	HT1080-NT tox	IL-1B inflam inh	TDP1 cell CPT	ALOX12 inh	DT40 TDP1 no CPT	HT1080 IDH1KD tx
Oc1ccc(C[C@H]2CNCCN2CC2(c3ccccc3)CC2)cc1	-1%	-61*	21µM*	-27%	?	-12%
COc1ccc(-n2cc(-c3ccc(OC(F)F)cc3)[n+]3c2CCCCC3)cc1	-27%	?	1.3µM*	-5%	0.82µM*	-25%
COc1ccc(C2=Nn3c(nnc3-c3ccccc3OC)SC2)cc1OC	0.46µM*	1	0.0052µM*	-22%	0.0058µM*	?
C#CC[N+](C)(C)CCCCCCCCCCCC	10µM*	-88*	1.3µM*	-2%	0.65µM*	12µM*
CC(CCc1ccccc1)NC(=O)COC(=O)c1ccc([N+](=O)[O-])cc1 (configuration not stated)	9%	29	9%	-10%	10%	-3%
Cc1c(Cl)cccc1NC(=O)Nc1nnc(N(C)C2CCCCC2)s1	nt	nt	15µM*	?	16µM*	nt
CCNC(=O)CSc1nc2ccccc2c(=O)n1-c1cccc(OC)c1	7%	-17	0%	14%	-8%	3%
Cc1nc(Sc2nnnn2C2CC2)c2c(-c3ccccc3)csc2n1	nt	nt	?	nt	11µM*	nt
Cc1cc(C)nc(/N=C(\N)Nc2ccc(CC(=O)OC(C)C)cc2)n1	-12%	-99*	?	15%	3.3µM*	-27%
COc1ccc2c(c1)CN(C(=O)c1ccnc(Cl)c1)CC[C@H]1COC(=O)N21	nt	nt	nt	-1%[176 µM]	nt	nt
Cc1cccn2c(=O)c(C=NCc3ccco3)c(Nc3ccc(SC(F)F)cc3)nc12	0%	-5	26µM*	?	?	8%
CC(=O)NN1C(=O)/C(=C\c2ccc(Br)o2)SC1=S	?	-97*	?	?	16µM*	?
CC(=O)N1CC2(CCN(C3CCCCC3)C2)Cc2ccccc21 (configuration not stated)	nt	nt	nt	6%[6.33 µM]	nt	nt
C/C=C/c1ccc(OCCCNCC(C)O)c(OC)c1 (configuration not stated)	-20%	-10	?	0%	?	-15%
Cc1cccc(N2CCN(C(=O)c3ccc(S(=O)(=O)N(C)c4ccccc4)cc3)CC2)c1C	?	-18	5.8µM*	-17%	4.6µM*	7.3µM*
Cc1ccccc1S(=O)(=O)Cc1ccc(C(=O)N2CCN(c3ccc(F)cc3)CC2)o1	-22%	1	16µM*	-12%	?	-26%
CC1=NOC2(C1)N(C)c1ccccc1C2(C)C (configuration not stated)	3%	0	-5%	-2%	-2%	-1%
COc1ccccc1N1CCN(c2ccc(-c3nc(-c4ccccc4C)no3)cc2[N+](=O)[O-])CC1	nt	nt	0%	-21%	10%	nt
CCOc1ccc(CN2CCCC23Cc2ccccc2CNC3=O)cc1 (configuration not stated)	nt	nt	nt	0%[6.33 µM]	nt	nt
COc1ccccc1CN1C(=O)CN(C2CCCCCC2)C(=O)C1c1ccc(C)cc1 (configuration not stated)	nt	nt	16µM*	-28%	21µM*	nt
O=C(Cc1ccc(C(F)(F)F)cc1)Nc1ccc(F)cc1Cl	nt	nt	nt	7%	nt	nt
CCN1C(=O)[C@H]2[C@@H](c3ccc(C(F)(F)F)cc3)N[C@]3(CCCN(CC4CCCCC4)C3=O)[C@H]2C1=O	-7%	?	?	?	?	8%
COC(=O)c1sc2nc(CN3CCOCC3)nc(N3CCOCC3)c2c1C	1%	0	-13%	-15%	-16%	-2%
COc1ccc2[nH]c(=O)c(CN(Cc3ccco3)Cc3nnnn3Cc3ccccc3)cc2c1	-2%	-8	21µM*	-24%	16µM*	-4%
COCc1cc(CC2(NCc3ccccc3F)COC2)no1	nt	nt	nt	7%[176 µM]	nt	nt
Cc1ccc(C)c(-n2nnnc2SCC(=O)Nc2cc(C)nn2-c2ccccc2C)c1	nt	nt	nt	12%	nt	nt
